In PubChem BioAssay:
A number with no mark means an inactive call. Activity calls are given as the source filed them.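 The calls were made as follows: active = inhibition above the hit cutoff set in the earlier primary screen (cut at about 27% in these data); inactive = the rest.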

Each compound was assayed against Protein phosphatase methylesterase 1 (Homo sapiens) (UniProt Q9Y570) (assay: human PME-1 methylesterase inhibition confirmation – biochemical, fluorescence polarization, FP-Rh probe, triplicate (AID 2171;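 also: 0% = enzyme with DMSO and 100% = wells lacking PME-1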)). Settings: recombinant PME-1, FP-Rh probe fluorescence polarization; at 5.9 µM; stronger effect = higher value.
Chain of Protein phosphatase methylesterase 1 (Homo sapiens) (Q9Y570 whole entry, looked up): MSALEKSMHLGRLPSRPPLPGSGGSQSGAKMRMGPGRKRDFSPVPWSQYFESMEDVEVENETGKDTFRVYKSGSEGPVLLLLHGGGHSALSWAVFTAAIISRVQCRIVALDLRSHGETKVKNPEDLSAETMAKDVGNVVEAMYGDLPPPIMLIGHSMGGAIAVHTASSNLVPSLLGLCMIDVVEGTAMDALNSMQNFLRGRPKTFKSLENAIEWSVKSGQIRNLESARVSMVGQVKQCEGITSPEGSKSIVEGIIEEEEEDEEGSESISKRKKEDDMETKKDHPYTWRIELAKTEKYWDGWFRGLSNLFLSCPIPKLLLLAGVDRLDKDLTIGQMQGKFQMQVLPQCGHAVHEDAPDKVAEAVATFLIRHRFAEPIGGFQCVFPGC

SMILES	inhibition
CC(C)Nc1nnc(SCC(=O)Nc2ccc3c(c2)C(=O)c2ccccc2C3=O)s1	36.4% (active)
C=CCOc1c(OC)cc(/C=N/Nc2cccc(C(=O)O)c2)c(Br)c1Br	44.5% (active)
Cc1cccc2c(N=Nc3ccc(S(=O)(=O)Nc4cccc(Cl)c4)cc3[N+](=O)[O-])c(O)[nH]c12	-12.3%
COc1ccc(-c2cc(-c3ccc(Cl)cc3)n[nH]2)c(O)c1	16.9%
CCNc1ccccc1CP(=O)(c1ccccc1)c1ccccc1O (stereo not given)	8.88%
O=C(N/N=C/c1c(O)ccc2ccccc12)Nc1ccccc1	35.5% (active)
Cc1cc(N/N=C/c2c(O)ccc3ccccc23)nc(-c2ccccc2O)n1	23.6%
CCc1ccc2nc3sc(C(=O)Nc4nnc(CC)s4)c(N)c3cc2c1	57.6% (active)
CCC(CNc1cc(OC)cc2cccnc12)NC1CCCCC1 (stereo not given)	9.75%
CC1=NN(c2ccccc2)C(=O)C1N=Nc1cccc(O)c1 (stereo not given)	28.1% (active)
Cc1ccccc1NC1=C/C(=N\S(=O)(=O)c2ccc(C(=O)O)cc2)c2ccccc2C1=O	40% (active)
O=C1c2ccccc2-c2onc3ccc(NCCCn4ccnc4)c1c23	163% (active)
Cc1noc(C)c1CSc1nc2ccccc2nc1NS(=O)(=O)c1ccc(Cl)cc1	36% (active)
Cc1cc(C(=O)CC#N)c(C)n1-c1ccc(OC(F)F)cc1	45.9% (active)
COc1ccc(N2CCN(C(=O)C3CCN(S(=O)(=O)c4ccc(F)cc4)CC3)CC2)cc1	59.1% (active)
O=C(Nc1cccc(-c2csc(Nc3ccccc3)n2)c1)c1cc([N+](=O)[O-])cc(C(F)(F)F)c1	23%
Cn1nc(-c2ccc(Cl)cc2)nc2c(=O)n(C)c(=O)nc1-2	44.8% (active)
Cc1oc(-c2ccc3ccccc3c2)nc1CN(C)C(C)c1ccncn1 (stereo not given)	4.93%
CCOc1cc(/C=C2\N=C(SCC)SC2=O)cc([N+](=O)[O-])c1OC(C)=O	47.5% (active)
Cc1cc(C)c2[nH]c(O)c(N=NC3=NC(=O)CS3)c2c1	32% (active)

SMILES	inhibition
CCOC(=O)/C(=N\Nc1ccc(Cl)cc1)c1csc(Nc2ccccc2)n1	14.4%
Cc1cccc(NC(=S)N/N=C/c2c[nH]c3ccccc23)c1	33.3% (active)
O=S(=O)(Nc1cc2nc3ccccc3nc2n1Cc1ccccc1)c1ccc(Cl)cc1	42.4% (active)
COc1cc2c(cc1NC(=O)Nc1ccccc1)oc1ccccc12	-9.58%
COc1ccc2cc3c(N)c(C(=O)NCc4ccco4)sc3nc2c1	39.8% (active)
N#C/C(=C/c1ccc(O)c(O)c1)c1nc2ccccc2[nH]1	-30.6%
Cc1ccc(NS(=O)(=O)c2cccc(C(=O)N3CCN(c4ncccn4)CC3)c2)cc1	9.07%
CCC(C)c1ccc(S(=O)(=O)N2CCN(C(=O)COc3ccc4c(C)cc(=O)oc4c3)CC2)cc1 (stereo not given)	0.33%
COc1cc(OC)cc(-c2nnc(Nc3nc4c(F)cccc4s3)o2)c1	56.2% (active)
Cc1ccccc1NC1=C/C(=N\S(=O)(=O)c2cccs2)c2ccccc2C1=O	38.4% (active)
CCCSc1nnc(NC(=O)c2sc3nc(-c4cccs4)ccc3c2N)s1	37.4% (active)
Nc1c(N=Nc2ccccc2F)c(=O)[nH]n1-c1ccccc1	30.1% (active)
COc1ccc(-c2cc(-c3cc(OC)ccc3O)[nH]n2)cc1	71% (active)
CCOc1ccc(/C=N/Nc2cc(N3CCOCC3)nc(C)n2)c(O)c1	26.4% (active)
Cc1cc(Br)ccc1N=C1NC(=O)CS1	-3.07%
COc1ccccc1NC(=O)c1sc2nc(-c3ccco3)ccc2c1N	71.6% (active)
CCn1cc(C(=O)NCCCN2CC(C)CC(C)C2)c(=O)c2cc(S(=O)(=O)N(C)C3CCCCC3)ccc21 (stereo not given)	35.6% (active)
Oc1ccccc1-c1nc2c3ccccc3c3ccccc3c2[nH]1	21.4%
c1ccc(-c2ccc(C3CCCN3)cc2)cc1 (stereo not given)	0.67%
Cc1ccc(NC(=S)NNc2ccc([N+](=O)[O-])cc2S(=O)(=O)Nc2ccccc2C(=O)O)cc1C	60.2% (active)
